Compounds with a hit are over-represented: about 4.7% of the library has one in this group of screens.
SKKanGAS inh: inhibitors of SKKanGAS S. pyogenes growth in kanamycin (SK-promoter or general growth effect); inhibition, % at 7.5 µM; 300,000 tested, 1.3% active; BacTiter-Glo, 6 h; AID 1662;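 active = mean replicate score, as percent of positive control median, at least 50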;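 note: strain carries kanamycin resistance gene driven by streptokinase promoter and grows in 40 µg/ml kanamycin; loss of luminescence reflects streptokinase promoter inhibition or plain growth inhibition; 0% = median of DMSO wells and 100% = positive control at its reference dose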
EBI2 antag: antagonists of human EBI2 receptor; 360,000 tested, 0.81% active; EBI2 beta-arrestin recruitment, luminescence, 7a,25-OHC stimulated; inhibition, % at 5 µM; in the data active = inhibition above about 38%;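 note: enzyme fragment complementation signal reports receptor beta-arrestin coupling in cells; 0% = agonist plus DMSO wells and 100% = wells without agonist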
Target sequence (P32249 whole entry, looked up, the tested form may be a part): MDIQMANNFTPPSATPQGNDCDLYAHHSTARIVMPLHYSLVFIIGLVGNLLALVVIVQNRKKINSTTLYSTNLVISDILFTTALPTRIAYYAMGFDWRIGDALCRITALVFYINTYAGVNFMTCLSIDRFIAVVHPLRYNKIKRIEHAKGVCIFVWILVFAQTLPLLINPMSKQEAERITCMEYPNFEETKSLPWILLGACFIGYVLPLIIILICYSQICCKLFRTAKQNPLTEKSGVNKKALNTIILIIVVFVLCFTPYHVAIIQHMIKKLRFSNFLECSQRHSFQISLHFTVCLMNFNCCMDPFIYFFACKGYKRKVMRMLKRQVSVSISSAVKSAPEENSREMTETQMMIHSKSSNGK
tim23-1 inh: growth inhibitors of tim23-1 mutant yeast | S. cerevisiae tim23-1 growth, BacTiter-Glo luminescence, 24 h | inhibition, % at 20 µM | 330,000 tested, 1.3% active | AID 463212;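 active = growth inhibition of the mutant yeast at or above 50%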;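 note: temperature-sensitive mutant grown at 25 °C; plate controls were DMSO-treated mutant yeast for no effect and medium wells lacking yeast for full effect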
TIM10 inh: TIM10 yeast growth inhibition | S. cerevisiae TIM10 strain growth, BacTiter-Glo luminescence, 24 h | inhibition, % at 10 µM | 330,000 tested, 1.4% active;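 active = inhibition of 40% or more at the single tested concentration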;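 note: wild-type TIM10 isogenic control strain grown at permissive 25 °C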
PfHsp90 set2: growth inhibition of yeast expressing Plasmodium Hsp90 | AID 504621 | inhibition, % at 9.4 µM | 310,000 tested, 0.32% active | S. cerevisiae expressing PfHsp90, BacTiter-Glo ATP, 48 h; yeast lacking PDR1 and PDR3 efflux regulators;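 active = every replicate shows inhibition above about 80%, whatever the replicate mean, limit read from the data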;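 note: 0% = DMSO neutral controls and 100% = 20 µM radicicol positive controls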
tim10-1 inh: tim10-1 yeast growth inhibition; S. cerevisiae tim10-1 ts strain growth, BacTiter-Glo, 24 h; inhibition, % at 20 µM; 330,000 tested, 2.2% active; AID 463190;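 active = inhibition of at least 40%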;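 note: mutant grown at 25 °C; 0% = DMSO wells with yeast and 100% = wells holding no yeast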
TIM10 conf: TIM10 yeast growth inhibition, confirmed; shares compounds with TIM10 inh; S. cerevisiae tim10 strain growth, BacTiter-Glo luminescence, 24 h; inhibition, % at 10 µM; 4,600 tested, 63% active;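 active = inhibition of yeast growth at or above a set limit in either of two replicates at 10 µM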;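 note: this counterscreen used the strain with wild-type TIM10; 0% = yeast with DMSO and 100% = medium wells lacking yeast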
An asterisk follows results filed as active; . = no result shown.

SMILES | SKKanGAS inh | EBI2 antag | tim23-1 inh | TIM10 inh | PfHsp90 set2 | tim10-1 inh | TIM10 conf
COc1ccc(-c2n[nH]c(=S)n2C2CCCCC2)cc1 | -5 | -21 | 24 | 43* | 5 | 27 | 32*
Cc1ccc(C)c2nc3sc(C(=O)N4CCCc5ccccc54)c(N)c3cc12 | -9 | 75* | 41 | 46* | -1 | 36 | 29
CSCCC(NC(=O)c1ccc(Cl)cc1)C(=O)NC(C)(C)C (configuration not stated) | 12 | 1 | 6 | 5 | 0 | 25 | .
O=C1CN(C(=O)CNCc2ccccc2)c2ccccc2N1 | -3 | -6 | 2 | -3 | -16 | -15 | .
COc1ccc(CN=Cc2[nH]c3ccc(Br)c(Cl)c3c2O)cc1 | 11 | 4 | 14 | 41* | 10 | 10 | 19
COc1ccc(-n2cc(-c3ccccc3)c3c(=O)[nH]cnc32)cc1 | -6 | 6 | 46 | 51* | -26 | 34 | 46*
CC(C)(C)c1ccc(OCCNC(=S)Nc2ccccc2)cc1 | 5 | 15 | 23 | 54* | 2 | 33 | 39*
O=C(Nc1c(F)cccc1F)c1cnc(N2CCN(c3ccccn3)CC2)c2ccccc12 | 1 | -3 | 31 | 43* | -13 | 35 | 38*
CSCCC(=O)Nc1nc(-c2ccccn2)cs1 | . | -23 | . | . | . | . | .
CCC(C)n1c(SCC(=O)Nc2cc(C)on2)nc2ccccc2c1=O (configuration not stated) | 0 | -3 | 25 | 23 | -38 | 27 | .
CN1CCN(c2ccc(S(=O)(=O)N3CCOCC3)cc2)CC1 | -9 | -14 | -4 | -7 | 0 | -20 | .
C/C(=N\N=c1/sc2ccccc2n1C)c1ccc(N2CCOCC2)cc1 | 7 | 6 | 13 | 2 | -1 | 18 | .
COC(=O)[C@@H]1Cc2c([nH]c3ccccc23)C(C)(C)N1C(=O)CCl | -2 | -7 | -1 | 6 | -4 | 16 | .
O=C(CCl)Oc1ccc2occ(C(=O)c3cccs3)c2c1 | -8 | 5 | -20 | 61* | 1 | 17 | 41*
CC1(C)Oc2ccc3ccc(=O)oc3c2/C(=C/NC2CCCCC2)C1=O | 21 | 22 | -1 | 54* | -3 | 40 | 42*
CCC(C)n1c(SCC(=O)Nc2cc(C(C)(C)C)nn2-c2ccccc2)nc2ccccc2c1=O (configuration not stated) | -5 | -6 | 41 | 41* | 12 | 30 | 25
COC(=O)C(C)N(C(=O)c1cccc2ccccc12)c1c(C)cccc1C (configuration not stated) | 3 | 10 | 44 | 42* | -6 | 27 | 31*
O=C(CNCc1cccc2ccccc12)Nc1ccccc1[N+](=O)[O-] | 4 | -8 | 38 | 36 | 5 | 37 | .
COc1ccc(-c2cn3cccnc3n2)cc1Br | 1 | -12 | 38 | 46* | 23 | -1 | 55*
Cc1ccc(C(=O)OCC(=O)N(Cc2ccccc2)C(C)C)cc1C | . | 8 | 33 | 18 | 8 | 13 | .
O=C(NC(=S)NC12CC3CC(CC(C3)C1)C2)c1ccc(F)cc1 | . | 11 | 47 | 44* | . | 20 | 48*
CCc1nnc(NC(=O)CN2CCCC(C)C2)s1 (configuration not stated) | . | -6 | 12 | -9 | -7 | 9 | .
COc1ccc(N2C(=O)C3NN=C(C(=O)OCc4ccccc4)C3C2=O)cc1 (configuration not stated) | -5 | -1 | -3 | -6 | 10 | 6 | .
CCSC1=NC(C)(C)C=C(/C=C/c2ccc(Cl)cc2Cl)N1 | -5 | 13 | 36 | 4 | 3 | 34 | .
Cc1ccc(-c2cc3cccc[n+]3cc2-c2ccc(C)cc2)cc1 | -4 | -12 | 38 | 51* | 1 | 39 | 53*
SMILES | SKKanGAS inh | EBI2 antag | tim23-1 inh | TIM10 inh | PfHsp90 set2 | tim10-1 inh | TIM10 conf
CC(C)CC(=O)Nc1ccc(C(=O)COC(=O)C2CCC2)cc1 | -7 | 10 | 14 | 5 | -14 | 20 | .
CC(C)Cc1nc2sc3c(c2c(=O)n1N)CC(C(C)C)OC3 (configuration not stated) | -5 | 8 | 5 | -26 | 11 | -13 | .
Cc1c(C)c(C)c2[nH]c(-c3ccc4c(c3)OCO4)nc2c1C | -3 | 39 | 46 | 82* | 19 | 26 | 87*
Cc1cc(C)c(-n2c(C)cc(/C=C3/NC(=O)NC3=O)c2C)c(C)c1 | 10 | . | 23 | 52* | . | 38 | -13
COc1ccc(C(C)=O)cc1COc1ccc(Cl)cc1Cl | 4 | 6 | 15 | 27 | 0 | 19 | .
FC(F)Oc1ccc(NC(=S)NCc2ccccc2)cc1Cl | 4 | 3 | 24 | 50* | . | 31 | 33*
CCn1nccc1C(=O)Nc1ccc(Cl)cn1 | 2 | -1 | 6 | 19 | -20 | 20 | .
CC1=CC(C)(C)N(C(=O)c2ccccc2)c2ccc(C)cc21 | 63* | 32 | -6 | 46* | -1 | 26 | -9
O=C(c1ccco1)N(Cc1ccccc1)c1cccc([N+](=O)[O-])c1 | 2 | 6 | -11 | 44* | 12 | 32 | 31
CCNC(=O)CSc1nnc(-c2ccccc2Br)n1-c1cccc(C(F)(F)F)c1 | 5 | 8 | -2 | 47* | 16 | 23 | 6
CCOc1ccc(N(C(=O)c2cnccn2)C(C(=O)NC2CCCCC2)c2ccc(O)cc2)cc1 (configuration not stated) | 2 | -6 | 16 | 84* | 15 | 17 | -16
CCCNC(=O)[C@H](Cc1c[nH]c2ccccc12)NC(=O)c1ccccc1Cl | -5 | -7 | 14 | -11 | -3 | 20 | .
CC(=O)Oc1ccc(/C=N/NC(=S)Nc2ccccc2)cc1 | -4 | 9 | 48 | 41* | -13 | 22 | 26
O=C(OC1CCOC1=O)c1cc(S(=O)(=O)N2CCOCC2)c(Cl)cc1Cl (configuration not stated) | . | -6 | -8 | -5 | . | -13 | .
COc1ccc(-c2nc3ccccc3s2)cc1O | 0 | 5 | 0 | 47* | 14 | 26 | -24
CCn1cc(C(=O)NC(C)C23CC4CC(CC(C4)C2)C3)cn1 (configuration not stated) | -2 | -14 | 23 | 16 | 7 | 22 | .
Cn1cc(/C=C2\SC(=O)N(c3ccc(O)cc3)C2=O)c2ccccc21 | 27 | 11 | 33 | 44* | -5 | 29 | 38*
O=S(Cc1ccc(Br)cc1)Cc1nnc(SCc2c(Cl)cccc2Cl)n1-c1ccccc1 (configuration not stated) | 4 | 17 | 42 | 41* | 9 | 26 | 23

Bioassay records deposited in PubChem by several laboratories.
